# ± gives the standard deviation of the averaged measurements.
# Tested on: Serratia marcescens K904 PosmB-luxCDABE reporter (pMQ747)
# Assay: PosmB-lux reporter fold induction (RLU/OD600 relative to no-compound control), highest over Biolog concentrations; higher = stronger Rcs reporter activation
# Conditions: Biolog plate: PM18; well positions: F1-4; wild type K904; 4 h
# Method: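 Serratia marcescens K904 (wild type) or its isogenic ΔrcsB mutant, carrying the Rcs-dependent PosmB-luxCDABE reporter plasmid pMQ747, was grown in LB at OD600 0.1 in Biolog Phenotype MicroArray plates PM11-20 for 4 h at 30-32°C. Each compound is present at 3-4 proprietary concentrations (not stated); per the Fig. S1 legend the value given is the highest fold over those wells. Three independent trials.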
row,SMILES,PosmB-lux reporter fold induction
1,NNC(N)=O [semicarbazide],3.39 ± 0.38

# Same assay, conditions: Biolog plate: PM20; well positions: G1-4; wild type K904; 4 h
row,SMILES,PosmB-lux reporter fold induction
1,O=C1C2CC=CCC2C(=O)N1SC(Cl)(Cl)Cl (configuration not stated) [captan],2.3 ± 0.41
